# Rows were chosen to be rich in hits. Some 10% of all compounds tested hit in one or more screens of this group.
# GLS inhibitor: glutaminase GLS (human) inhibition. actives 0.21% (n = 410,000). Potency, µM (top dose mostly 45.5 µM), for the others: top-dose activity change, negative = inhibition, usual class: inhibitors. O94925. GLS enzymatic activity, qHTS titration; also: % is scaled to controls: 0 for no effect and ±100 for the full control effect
#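 hKGA in 45 mM KH2PO4 (pH 8.2), 0.02% Tween-20 with compound, then 1mM L-Glutamine (stock as added) plus glutamate oxidase/HRP/Amplex red coupling mix. Fluorescence read initially and after 30 min at RT; signal change reflects glutamate formation.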
# JMJD2A Tudor: inhibitors of human JMJD2A Tudor domain | actives 4.4% (n = 390,000) | AlphaScreen JMJD2A-Tudor / H3K4me3 peptide binding | Potency, µM (series often up to 114 µM), without a hit: at the highest dose activity change, negative = inhibition, hits mostly inhibitors; also: % is scaled to controls: 0 for no effect and ±100 for the full control effect; nearly all actives have a fitted effect of over 50% in size
# G9a block: blocks human histone lysine methyltransferase G9a; Q96KQ7; G9a H3K9 monomethylation, AlphaScreen, 2 h; Potency, µM (highest dose often 102 µM), inactives show top-dose activity, negative = inhibition, actives largely listed as inhibitors; actives 8.8% (n = 350,000); AID 504332; also: % is scaled to controls: 0 for no effect and ±100 for the full control effect; nearly all actives have a fitted effect of over 75% in size
# Target sequence (Q96KQ7 913-1193 limits assumed): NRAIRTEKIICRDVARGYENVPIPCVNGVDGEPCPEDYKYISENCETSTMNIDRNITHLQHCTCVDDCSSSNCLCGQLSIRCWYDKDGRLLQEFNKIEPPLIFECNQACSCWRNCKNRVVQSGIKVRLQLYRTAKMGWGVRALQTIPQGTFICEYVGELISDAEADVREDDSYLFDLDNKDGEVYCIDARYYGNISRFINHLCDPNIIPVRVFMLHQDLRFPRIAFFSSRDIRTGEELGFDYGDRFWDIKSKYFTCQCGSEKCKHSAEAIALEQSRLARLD
#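 G9a (20 nM) was preincubated 15 min with compound, then reacted 2 h at room temperature with 500 nM biotin-H3K9 peptide and 20 µM SAM. Monomethyl-H3K9 detected by AlphaScreen using anti-H3K9me1 antibody.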
# BAZ2B inh: inhibitors of human BAZ2B bromodomain; Potency, µM (doses to about 114 µM), inactives show top-dose activity change, negative = inhibition, actives largely listed as inhibitors; actives 4.4% (n = 360,000); AlphaScreen BAZ2B-H3K14Ac peptide displacement; AID 504333; Q9UIF8; also: % is scaled to controls: 0 for no effect and ±100 for the full control effect; nearly all actives have a fitted effect of over 60% in size
#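 Protein-peptide AlphaScreen: BAZ2B 50 nM, b-H3K14Ac 50 nM, 1x PBS pH 7.4 + 0.01% Tween-20. Preincubation 30 min RT; cpd 30 min RT (top 110 uM); beads 20 min RT, light-protected.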
# HP1b binding inh: inhibitors of HP1-beta chromodomain binding to methylated histone tails | P83916 | AlphaScreen HP1-beta / biotin-H3K9me3 peptide binding | Potency, µM (highest dose often 114 µM), for inactives: at the top dose activity change, negative = inhibition, actives largely listed as inhibitors | actives 0.56% (n = 390,000); also: nearly all actives have a fitted effect of over 70% in size
# Target sequence (P83916 whole entry, looked up): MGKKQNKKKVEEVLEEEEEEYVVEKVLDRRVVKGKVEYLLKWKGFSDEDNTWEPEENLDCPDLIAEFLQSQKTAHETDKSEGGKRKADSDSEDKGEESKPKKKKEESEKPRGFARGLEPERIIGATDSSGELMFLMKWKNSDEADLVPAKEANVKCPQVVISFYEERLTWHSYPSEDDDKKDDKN
#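 Compound inhibition of the preformed complex between 50 nM HP1-beta and 50 nM biotinylated H3K9me3 peptide was read by AlphaScreen. Buffer was PBS pH 7.4 with 0.01% Tween-20. Incubations ran 30 min at room temperature, with 10 ug/mL donor/acceptor beads.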
# An asterisk follows results filed as active; ? = inconclusive; . = not tested or not shown; [ ] = another dose, or the depositor's remark. Calls follow the shape of the dose curve; as a rule, active = well fitted curve in the direction sought with a large enough effect; inconclusive = small, poorly fitted or top-dose-only effect, or another doubt; inactive = no such curve, though single readings can be large; an effect the other way counts as inactive or inconclusive. Potency is read from the fitted curve at half-maximal effect.
SMILES,GLS inhibitor,JMJD2A Tudor,G9a block,BAZ2B inh,HP1b binding inh
CCOC(=O)c1c(C)[nH]c(N=Nc2ccccc2C)c1C,16.3%,25.1µM*,15.8µM*,31.6µM*,-34.8%
COc1cc(NC(=O)c2cc3cc4ccc(OC)c(Cl)c4nc3s2)cc(OC)c1,1.3%,-2.2%,-0.4%[59 µM],-1.3%,28.4%[57 µM]
CC1C(=O)N(S(=O)(=O)c2ccc([N+](=O)[O-])cc2)[C@H]1c1ccc2ccccc2c1 (some centres undefined),.,-20.0%,.,.,-0.1%
CCCCN1C[C@H](c2ccccc2)[C@@H](CC(=O)NC)C1=O,2.6%,.,.,.,.
OCCN(Cc1ccccc1)Cc1ccc(C(F)(F)F)cc1,13.6%,7.94µM*,28.2µM*,?,15.8µM*
Cc1cc(=O)[nH]c(N/N=C/c2c(C)nn(-c3ccccc3)c2C)n1,9.4%,-11.0%,25.1µM*,-23.2%,16.1%
Cc1nn(CC(=O)Nc2nnc(CC(=O)N3CCCC3)s2)c(=O)c2ccccc12,5.6%,3.8%[11.4 µM],44.7µM*,-3.4%,-8.0%
CC(=O)N1CCc2c(sc3c2c(=O)n(-c2ccccc2)c(=O)n3CC(=O)c2ccc(F)cc2)C1,-3.1%,-14.2%,4.4%[59 µM],-3.1%,27.2%
O=C(O)C1Nc2c(O)cc(Cl)c([N+](=O)[O-])c2C2C=CCC12 (centres undefined),3.16µM*,11.2µM*,2.82µM*,1.41µM*,4.47µM*
COc1ccc(CCNC(=O)c2cc3c(=O)n(C)c4cc(Cl)ccc4c3s2)cc1OC,0.0%,-14.3%,-20.6%[59 µM],.,15.1%
CCC(C)NC(=O)CSc1nc2cc3c(cc2c(=O)n1CCCC(=O)NCCc1ccc(OC)c(OC)c1)OCO3 (centres undefined),0.9%,-6.3%,14.7%[59 µM],-3.3%,48.5%
Cn1c(CN2CCN(CC#N)CC2)c(C#N)c2ccccc21,-1.0%,-4.6%,44.7µM*,0.3%,52.7%
COc1ccccc1NC(=O)CSc1nc2ccccc2c2nc(-c3ccccc3)nn12,1.0%,31.6µM*,5.6%[59 µM],-2.5%,28.5%
CCOc1cc(NC(=O)c2ccccn2)c(OCC)cc1NC(=O)c1ccccc1,0.8%,0.7%,-1.6%,-0.8%,55.3%
C#CCOc1ccc(C2C(C(=O)OC)=C(C)NC3=C2C(=O)c2ccccc23)cc1OCC (centres undefined),6.8%,25.1µM*,11.2µM*,22.4µM*,?
O=C1COc2ccc(C(=O)COC(=O)c3ccccc3[N+](=O)[O-])cc2N1,-4.0%,-23.4%,?,-3.8%,6.0%
CCCOc1ccc(C2C(=O)N(C3CCCCCC3)CC(=O)N2CCC)cc1OC (centres undefined),-8.7%,-25.1%,-4.4%[59 µM],1.8%,20.0%
CCOC(=O)CSc1nc(-c2ccc(OCC)cc2)cc(C(F)(F)F)c1C#N,1.0%,8.9%,49.2%[59 µM],?,44.2%
CC(C)(C)c1ccc(OCCC(=O)OCC(=O)Nc2ccc(N3CCOCC3)cc2)cc1,-9.5%,-11.0%,44.7µM*,9.2%,28.5%
O=C(Nc1ccc2c(c1)OCO2)c1cc2ncc(Br)cn2n1,36.8%,?,?,50.1µM*,?
S=c1nc(-c2cccc(Cl)c2)[nH][nH]1,-16.6%,2.51µM*,1.58µM*,-20.2%,12.2%
CC(=O)Nc1ccc(NC(=O)c2ccc(-c3ccc([N+](=O)[O-])cc3)o2)cc1,-15.0%,-9.6%,.,-11.2%,10.6%
CCc1cc(SC#N)cc(C)c1NC(=O)CCl,10.4%,-4.8%,39.8µM*,-23.8%,46.8%
O=C(NCCc1ccccc1)c1ccc(Cn2c(SCc3ccccc3F)nc3cccnc32)cc1,-1.7%,-26.1%,1.1%[59 µM],10.2%,49.0%
CNc1nc(-c2ccc3c(c2)CCN3C(=O)c2ccccc2F)cs1,10.9%,?,50.1µM*,50.1µM*,?
SMILES,GLS inhibitor,JMJD2A Tudor,G9a block,BAZ2B inh,HP1b binding inh
CCc1ccc(C(=O)NNc2ccc(F)cc2)cc1,26.8%,-22.3%,.,?,-21.9%
CC1CCCCN1C(=O)CNCC1CCCO1 (centres undefined),-13.0%,0.891µM*,2.1%,-15.1%,?
COc1ccc(CSC2=C(C#N)C(=O)NC3(CCCCC3)S2)cc1,5.4%,.,.,.,.
CC(=O)Nc1ccc(Nc2nc(-c3cc4ccccc4oc3=O)cs2)cc1,?,-6.3%,?,-17.6%,19.0%
CCCC[n+]1c2ccccc2cc2ccccc21,5.62µM*,39.8µM*,1.26µM*,56.2µM*,23.7%
CCCCC[n+]1cccc2c3ccccc3ccc21,0.2%,?,50.1µM*,33.5%,14.2%
C#CCOCCOCCOCCNc1nc(N2CCN(C(=O)[C@H](CCCCN)n3cc(CN)nn3)CC2)nc(N2CCN(C(=O)[C@H](CCC(=O)O)n3cc([C@@H](N)[C@H](C)CC)nn3)CC2)n1,6.9%,56.2µM*,.,.,3.5%
COc1ccc(OC)c(CN2CCN(C(=O)c3cccc(S(=O)(=O)N(C)c4ccccc4)c3)CC2)c1,4.0%,.,.,.,.
CC(C)N(CCO)C(=O)C(c1ccccc1)c1ccccc1,-5.3%,-4.1%,-12.1%,42.1%,26.2%
O=C(O)c1ccc(-c2sc(Nc3ccccc3)n[n+]2-c2ccc(F)cc2)cc1,7.1%,-34.8%,39.8µM*,-7.9%,16.6%
CCOC(=O)N1CCN(C(=O)c2ccc(CSc3ccc(Cl)cc3)cc2)CC1,-2.0%,44.7µM*,-3.3%,-20.0%,-8.0%
CCn1c(CSc2nc3ccccc3[nH]2)nc2cc(C(=O)O)ccc21,14.3%,?,-44.9%[12.7 µM],?,4.6%
COCCNC(=O)C1(C)CCCN(Cc2noc(-c3ccccc3OC)n2)C1 (centres undefined),5.3%,.,.,.,.
CC(C)(C)c1cc(Cl)ccc1OCCn1ccnc1,7.5%,5.01µM*,.,39.8µM*,?
CS(=O)(=O)N(CCC#N)Cc1ccc(/C=C2\C(=O)Nc3ccccc32)o1,2.5%,-30.1%,44.7µM*,-22.4%,-10.9%
CN(CC(=O)Nc1ccc(F)cc1)CC(=O)N1CCc2ccccc21,6.2%,-8.5%,56.2µM*,2.6%,30.4%
CC(C)Nc1nc(NC(N)=S)nc(NC(C)C)n1,2.8%,-7.4%,2.51µM*,0.5%,25.1%
Cc1c(C(=O)O)cccc1[N+](=O)[O-],-10.3%,-7.6%,1.9%[0.501 µM],?,22.0%
COc1cc2[nH]c(=S)nc(NCc3cccs3)c2cc1OC,-16.4%,-12.8%,28.2µM*,2.4%,29.1%
Cc1ccc(NC(=O)c2cc(S(=O)(=O)N3CCC4(CC3)OCCO4)ccc2F)cc1Cl,-10.9%,-27.2%,-4.6%[59 µM],2.7%,-9.7%
COc1ccc(NC(=O)N(C)C[C@H]2OCc3cn(nn3)CCCC(=O)N([C@@H](C)CO)C[C@@H]2C)cc1,10.3%,.,.,.,.
COc1cc(NC(=O)CCN2CCN(c3ccccc3)CC2)cc(OC)c1,.,-29.4%,1.1%[59 µM],-18.3%,10.4%
COc1ccc(CN2CCSCC2)cc1C,20.4%,8.91µM*,10µM*,79.4µM*,?
O=C1/C(=C\c2cccs2)N=C(c2cccs2)N1Nc1ccccc1,1.0%,?,39.8µM*,?,-17.3%
CCc1cccc(NC(=O)c2ccc(CNS(=O)(=O)c3ccc4c(c3)C(C)(C)C(=O)N4C)cc2)c1,1.9%,5.1%,-3.3%[59 µM],-3.8%,25.3%
